This note sets out measurements from PubChem BioAssay.

Assay [1] in a line: polyglutamine-triggered caspase-3 activation inhibitors, cell-based (AID 1583). The conditions noted are these: polyglutamine-induced caspase-3 activation, cell assay; stronger effect = higher value;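 tested at 10 µM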.
Assay [2] is described as follows: suppressors of polyQ aggregation in yeast, 75Q-TubU reporter (AID 1593). The conditions noted are these: Yeast 75Q polyglutamine aggregation reporter.
The nature of assay [3]: rescue of polyQ-huntingtin neuronal dysfunction in worms, whole organism, C. elegans mechanosensory neurons, N-terminal huntingtin (AID 1599). The conditions noted are these: touch response, stronger effect = higher value.
Assay [4] is described as follows: inhibitors of mitochondrial cytochrome c release, biochemical, purified mitochondria (AID 1603).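 Note: mouse liver mitochondria challenged with calcium chloride; signal normalized to the plate average as 100%.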 The conditions noted are these: stronger effect = lower value.
Assay [5] is described as follows: inhibitors of polyQ protein aggregation (AID 1604). Particulars: polyglutamine-induced protein aggregation inhibition assay; stronger effect = higher value; tested at 2.5 µM.
Assay [6] can be described thus: enhancers of glutamate uptake in motor neurons, MN-1 cell line (AID 1612).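 Note: tested at 1 µM final; 0% = mean of DMSO vehicle wells on each plate; positive means more glutamate uptake than control and negative means less.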 Particulars: MN-1 motor neuron cells, stronger effect = higher value.
A short description of assay [7]: reducers of polyQ inclusions in PC12 cells, cell-based, NGF-treated PC12, GFPQ80 (AID 1614).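 Note: lower means fewer inclusions and 0 means no inclusions at all.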 Particulars: PC12 NGF-treated GFP-polyQ80 inclusion reduction.
A short description of assay [8]: suppressors of polyglutamine aggregation in yeast, 75Q-TubH (AID 1616). Particulars: S. cerevisiae 75Q-TubH polyglutamine aggregation suppression; stronger effect = higher value.
Assay [9] in a line: liver-stage malaria parasite growth inhibition, primary screen, cell-based, HepG2, luciferase luminescence, HepG2 viability (AID 624349).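 Note: 100% = mean of DMSO negative control wells on the same plate.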 Particulars: P. berghei liver stage in HepG2, luciferase luminescence, concentration not given here; parasite load remaining: stronger effect = lower value; viability: measured here: HepG2 viability without parasites.
The nature of assay [10]: differential killing of epithelial or mesenchymal cells, primary screen, imaging, PC-3E GFP, TEM4-18 mCherry, co-culture (AID 1345086;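 active = compounds killing one labelled cell type while sparing the other, by normalised counts and ratio limits, not self-fluorescent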;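 for all read-outs here: cells exposed to compound for 72 h before imaging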;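 for red/green cell ratio (normalised): normalised mesenchymal count divided by normalised epithelial count so high means epithelial killing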). Particulars: imaging cell counts, at 1 µM; for red/green cell ratio (normalised): actives lie on both sides.
Assay [11] relates to Aerobactin synthetase IucA (Klebsiella pneumoniae hvKP1). The experiment in a line: Biochemical IucA enzyme inhibition primary screen of the Spectrum library (AID 1346200; call rule not given here;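 note: 100% = wells without compound and 0% = wells lacking enzyme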). Particulars: malachite green pyrophosphate, A620, at 8 µM, stronger effect = lower value.
Assay [12] can be described thus: growth inhibition of DIPG glioma cells, dose response, cell-based, SU-DIPG-XIII, MIPE5.0, CellTiter-Glo, qHTS (AID 1347064; cut-off not given, nearly all actives have AC50 up to about 23 µM). Particulars: SU-DIPG-XIII viability, CellTiter-Glo ATP luminescence.
A short description of assay [13]: JHH-DIPG-1 glioma cell viability, MIPE5.0 library, CellTiter-Glo luminescence, qHTS (AID 1347067; cut-off not given, nearly all actives have AC50 up to about 26 µM;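 note: cells exposed to compound for 48 hours before readout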). The conditions noted are these: JHH-DIPG-1 glioma viability, CellTiter-Glo ATP luminescence.
The nature of assay [14]: sensitizers of A549 cells to miR-34 induction, primary screen, imaging, A549 dox-inducible miR-34, nuclei and caspase counts (AID 1347080;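 active = compounds whose cell count with miR-34 switched on is under 0.7 times the count with it off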). Particulars: A549 miR-34 inducible, Hoechst nuclei count, 48 h.
Assay [15] deals with NAD(+) hydrolase SARM1 (Homo sapiens) (UniProt Q6SZW1). The experiment in a line: SARM1 TIR NADase inhibitors, cell lysate, NAD-Glo luminescence (AID 1508614;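 active = compound whose remaining NAD level is above about 45 nM, limit read from the data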;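 note: higher remaining NAD means stronger inhibition of SARM1 NADase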). The conditions noted are these: SAM-TIR HEK293T lysate NADase, at 1 µM, stronger effect = higher value.
NAD(+) hydrolase SARM1 (Homo sapiens), sequence (Q6SZW1 whole entry, looked up, the tested form may be a part): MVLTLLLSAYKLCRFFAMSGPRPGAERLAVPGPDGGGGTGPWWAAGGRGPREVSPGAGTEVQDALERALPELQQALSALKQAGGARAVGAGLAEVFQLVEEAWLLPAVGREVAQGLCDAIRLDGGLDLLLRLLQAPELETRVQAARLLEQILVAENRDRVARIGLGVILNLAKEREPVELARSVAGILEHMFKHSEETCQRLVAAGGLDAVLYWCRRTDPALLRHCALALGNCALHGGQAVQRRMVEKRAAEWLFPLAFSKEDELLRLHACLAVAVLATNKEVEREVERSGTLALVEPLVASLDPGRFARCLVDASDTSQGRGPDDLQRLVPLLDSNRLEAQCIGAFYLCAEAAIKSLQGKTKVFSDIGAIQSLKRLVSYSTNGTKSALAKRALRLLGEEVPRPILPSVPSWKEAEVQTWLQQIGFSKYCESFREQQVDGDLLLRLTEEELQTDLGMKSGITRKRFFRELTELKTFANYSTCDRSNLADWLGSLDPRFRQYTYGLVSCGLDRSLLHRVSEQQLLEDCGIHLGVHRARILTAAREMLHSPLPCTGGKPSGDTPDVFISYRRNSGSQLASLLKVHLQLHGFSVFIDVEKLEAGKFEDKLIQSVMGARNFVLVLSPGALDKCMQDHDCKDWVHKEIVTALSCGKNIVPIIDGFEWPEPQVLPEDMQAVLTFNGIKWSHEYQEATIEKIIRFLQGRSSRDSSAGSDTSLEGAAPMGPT
Assay [16] has as its target Mitogen-activated protein kinase 7 (Homo sapiens) (UniProt Q13164). Put plainly: ERK5 transactivation activators in reporter cells, primary screen, cell-based, HTS (AID 1508626;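 active = luciferase signal above three times the same-plate solvent-only control wells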;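 note: luciferase driven by Gal4-ERK5 fusion binding five Gal4 sites before minimal TATA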). Particulars: HeLa Gal4-ERK5 transactivation, 18 h, at 5 µM, stronger effect = higher value.
The mark [17] stands for this setting: measured here: epithelial PC-3E GFP cell survival.
Where [18] appears, read: measured here: mesenchymal TEM4-18 mCherry cell survival.
The mark [19] stands for this setting: measured here: relative caspase fold change +Dox/-Dox.
Where [20] appears, read: measured here: total cells with miR-34 induction, stronger effect = lower value.
[21] abbreviates: measured here: total cells without miR-34 induction.

Several values for one entry are separate records, joined by “and”; a condition that tells them apart may be missing. Equal entries are not always repeated. Results filed as inconclusive are left out. For part of these data: Results with a measured potency or affinity are listed apart. Activity calls are given as the source filed them. Cut-off read from the data, not from the text of the source, unless noted: active = parasite load remaining mostly below about 12% (no sharp cut-off); inactive = mostly above about 10%.

Mitogen-activated protein kinase 7 (Homo sapiens), sequence (Q13164 whole entry, looked up, the tested form may be a part): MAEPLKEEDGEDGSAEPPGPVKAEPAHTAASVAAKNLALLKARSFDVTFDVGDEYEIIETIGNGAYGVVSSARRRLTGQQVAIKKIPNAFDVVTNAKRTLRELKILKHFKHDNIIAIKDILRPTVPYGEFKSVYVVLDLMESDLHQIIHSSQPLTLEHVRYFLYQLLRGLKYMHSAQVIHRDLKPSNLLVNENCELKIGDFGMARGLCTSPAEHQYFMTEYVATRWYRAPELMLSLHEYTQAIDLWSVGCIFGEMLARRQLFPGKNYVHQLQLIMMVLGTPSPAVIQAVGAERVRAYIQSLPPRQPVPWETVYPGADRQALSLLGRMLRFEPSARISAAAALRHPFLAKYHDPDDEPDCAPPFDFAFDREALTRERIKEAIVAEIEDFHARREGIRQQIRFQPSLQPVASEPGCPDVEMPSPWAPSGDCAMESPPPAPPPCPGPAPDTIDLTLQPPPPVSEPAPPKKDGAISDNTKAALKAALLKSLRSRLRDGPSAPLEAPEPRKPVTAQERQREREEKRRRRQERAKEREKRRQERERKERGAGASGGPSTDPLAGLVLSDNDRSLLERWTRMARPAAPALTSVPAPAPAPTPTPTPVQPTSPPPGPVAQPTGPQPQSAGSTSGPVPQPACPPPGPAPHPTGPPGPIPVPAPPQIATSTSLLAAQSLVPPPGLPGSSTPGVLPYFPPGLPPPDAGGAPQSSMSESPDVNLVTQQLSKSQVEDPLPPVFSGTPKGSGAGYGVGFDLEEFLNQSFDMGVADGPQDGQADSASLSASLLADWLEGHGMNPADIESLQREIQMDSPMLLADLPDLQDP

As to `N#CC(O[C@@H]1O[C@H](CO[C@@H]2O[C@H](CO)[C@@H](O)[C@H](O)[C@H]2O)[C@@H](O)[C@H](O)[C@H]1O)c1ccccc1` (stereo partly drawn), in assay [1], the inhibition came out at 3.65%. In addition, the score in assay [2] was found to be 1.42. The rescue above control in assay [3] was -2.1. Moreover, in assay [4], the cytochrome c release ratio was found to be 1.2. Further, the inhibition of aggregation in [5] was 36.6%. Also, the glutamate uptake change in assay [6] was 14%. Moreover, in [7], the inclusion score worked out at 2. This molecule registered an aggregation suppression score in assay [8] of 1.51. Moreover, the parasite load remaining in assay [9] is 116% (inactive). Besides, the viability in assay [9] came out at 70.2%. Also, the red/green cell ratio (normalised) in assay [10] was 1 (inactive). Moreover, the normalised cell number in assay [10] (setting [17]) and in [10] (setting [18]) was 0.94 throughout. Besides, in [11], the activity remaining is 123% (inactive). Also, the outcome in assay [12] and in assay [13] was inactive.

`Oc1ccc2c3c1OC1[C@@H](O)CC[C@@]4(O)[C@@H](C2)N(CC2CCC2)CC[C@]314` (stereo partly drawn): in assay [1], the inhibition is -4.48%. The molecule further had a score in assay [2] of 1.45. In assay [3], this molecule yielded a rescue above control of -8.65. For the same molecule, in [4], the cytochrome c release ratio came out at 0.87. The inhibition of aggregation in assay [5] was found to be 52.2%. In addition, the glutamate uptake change in assay [6] is -2.6%. Also, the inclusion score in assay [7] is 2. The aggregation suppression score in [8] was found to be 1.67. Further, the parasite load remaining in assay [9] is 136% (inactive) and 45% (inactive). Moreover, the viability in [9] was 75.1% and 93.8%. For the same molecule, the red/green cell ratio (normalised) in [10] is 0.87 (inactive). The normalised cell number in [10] (setting [17]) is 1.11; in assay [10] (setting [18]), 0.97. In addition, the activity remaining in assay [11] is 103% (inactive). The fold change in assay [14] (stronger effect = lower value) was 0.892 (inactive); in [14] (setting [19]), 2.83. The values for the cell count in assay [14] (setting [20]) and in assay [14] (setting [21]) were 12000 and 13500, respectively.

As for `CCC(=O)O[C@H]1CCC2C3CCC4=CC(=O)CC[C@]4(C)C3CC[C@@]21C` (stereo partly drawn), the inhibition in assay [1] was determined as 28.2%. Besides, in [2], the score was found to be 0.18. The molecule further gave a rescue above control in [3] of -2.54. Moreover, the cytochrome c release ratio in assay [4] was 0.85. The same molecule yielded an inhibition of aggregation in [5] of 35.3%. The glutamate uptake change in assay [6] is 14.3%. This molecule came in with an aggregation suppression score in assay [8] of 0.523. In assay [9], the parasite load remaining was 54.4% (inactive). For the same molecule, in assay [9], the viability came to 99.7%. Also, the red/green cell ratio (normalised) in [10] is 1.2 (inactive). The normalised cell number in assay [10] (setting [17]) came to 1.23; in assay [10] (setting [18]) it was 1.48. Further, in assay [11], the activity remaining was 108% (inactive). Besides, the fold change in assay [14] (stronger effect = lower value) is 0.927 (inactive); in assay [14] (setting [19]) it was 4.54. In addition, the cell count in [14] (setting [20]) came out at 10500; in [14] (setting [21]), 11300.

As for `C[C@]12CCC(=O)C=C1C=CC1C2CC[C@@]2(C)C1CC[C@@]2(O)CCC(=O)O` (stereo partly drawn), in [9], the parasite load remaining was 99.8% (inactive) and 46.1% (inactive). Also, the viability in [9] was 62.7% and 93.1%. Moreover, the red/green cell ratio (normalised) in assay [10] is 1.24 (inactive). The normalised cell number in [10] (setting [17]) worked out at 0.95; in assay [10] (setting [18]) it was 1.17. The activity remaining in [11] is 110% (inactive). In addition, the fold change in [14] (stronger effect = lower value) is 0.912 (inactive); in [14] (setting [19]), 3.05. The cell count worked out at 12000 in assay [14] (setting [20]) and 13100 in [14] (setting [21]). In addition, the remaining NAD in assay [15] is 10 nM (inactive). The luciferase signal in assay [16] is 60 AU (inactive).
